Test results published in publication PMC7862700, “An all-to-all approach to the identification of sequence-specific readers for epigenetic DNA modifications on cytosine”.

Assays:
Test in all cases: DAPPL (digital affinity profiling via proximity ligation, sequencing); 10 mM Tris-HCl pH 7.5, 50 mM NaCl, 1 mM DTT, 4% glycerol, room temperature, 30 min; GST-TFs on glutathione beads, 16-mer random dsDNA library, 0.1% formaldehyde crosslink after washing; high values mean tight binding
[1] = target: T1, FLI1 (Homo sapiens, UniProt Q01543 1-452); details: protein: recombinant; tags: N-terminal GST; dsDNA, one strand shown
T1 sequence: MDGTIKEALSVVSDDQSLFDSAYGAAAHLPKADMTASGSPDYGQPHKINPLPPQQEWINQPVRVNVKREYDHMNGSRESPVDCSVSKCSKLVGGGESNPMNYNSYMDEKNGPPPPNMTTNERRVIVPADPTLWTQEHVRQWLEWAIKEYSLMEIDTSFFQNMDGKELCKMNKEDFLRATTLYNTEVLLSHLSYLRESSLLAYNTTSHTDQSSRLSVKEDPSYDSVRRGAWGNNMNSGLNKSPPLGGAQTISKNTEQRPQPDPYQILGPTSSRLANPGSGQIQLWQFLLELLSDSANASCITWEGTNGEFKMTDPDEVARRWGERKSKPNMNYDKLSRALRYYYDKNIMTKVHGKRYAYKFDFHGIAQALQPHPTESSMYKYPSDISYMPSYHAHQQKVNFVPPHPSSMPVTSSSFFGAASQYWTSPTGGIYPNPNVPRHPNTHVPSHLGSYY
Procedure, shortened: (§1)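 Beads coated with glutathione captured GST-fused human transcription factors that had been expressed in yeast, and the factors were then given DNA barcodes and pooled with a tag-only sample. The pools were incubated with 200 nmole of a random double-stranded 16-mer DNA library in Tris/NaCl/DTT/glycerol buffer for 30 min at room temperature, washed, crosslinked with 0.1% formaldehyde and proximity-ligated with BsaI/T4 ligase at 37 °C for 1 h. PCR amplification and Illumina NextSeq500 sequencing came last. Binding signal is each hexamer's read frequency for a factor divided by its frequency for the tag-only sample.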

[2] = target: T2, ELK1 (Homo sapiens, UniProt P19419 1-428); details: protein: recombinant; tags: N-terminal GST; dsDNA, one strand shown
T2 sequence: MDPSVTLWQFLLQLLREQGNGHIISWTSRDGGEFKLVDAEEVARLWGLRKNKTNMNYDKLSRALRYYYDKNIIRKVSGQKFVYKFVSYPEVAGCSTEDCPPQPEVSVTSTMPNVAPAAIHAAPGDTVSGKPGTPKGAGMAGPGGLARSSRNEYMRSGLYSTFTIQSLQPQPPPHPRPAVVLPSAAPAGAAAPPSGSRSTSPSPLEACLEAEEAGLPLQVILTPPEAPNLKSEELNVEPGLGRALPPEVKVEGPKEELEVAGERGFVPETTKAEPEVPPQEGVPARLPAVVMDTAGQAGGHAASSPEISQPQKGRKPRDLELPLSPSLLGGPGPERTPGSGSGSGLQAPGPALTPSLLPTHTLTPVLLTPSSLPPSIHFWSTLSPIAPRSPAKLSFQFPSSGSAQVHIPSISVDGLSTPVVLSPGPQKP
Procedure, shortened: as §1

[3] = target: T3, GABPA (Homo sapiens, UniProt Q06546 1-454); details: protein: recombinant; tags: N-terminal GST; dsDNA, one strand shown
T3 sequence: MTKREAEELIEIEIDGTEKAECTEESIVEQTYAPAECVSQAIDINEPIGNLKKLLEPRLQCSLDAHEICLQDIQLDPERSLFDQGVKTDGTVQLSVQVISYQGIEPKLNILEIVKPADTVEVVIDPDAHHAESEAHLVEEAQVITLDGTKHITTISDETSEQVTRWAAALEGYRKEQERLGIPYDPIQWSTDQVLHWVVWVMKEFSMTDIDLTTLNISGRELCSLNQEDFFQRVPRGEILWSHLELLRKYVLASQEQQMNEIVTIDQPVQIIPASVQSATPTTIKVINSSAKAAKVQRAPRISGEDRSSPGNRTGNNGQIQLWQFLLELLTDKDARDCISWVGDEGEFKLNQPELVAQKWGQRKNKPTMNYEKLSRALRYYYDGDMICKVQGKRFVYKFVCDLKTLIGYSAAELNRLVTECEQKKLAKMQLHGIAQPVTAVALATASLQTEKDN
Procedure, shortened: as §1

[4] = target: T4, ERG (Homo sapiens, UniProt P11308 1-479); details: protein: recombinant; tags: N-terminal GST; dsDNA, one strand shown
T4 sequence: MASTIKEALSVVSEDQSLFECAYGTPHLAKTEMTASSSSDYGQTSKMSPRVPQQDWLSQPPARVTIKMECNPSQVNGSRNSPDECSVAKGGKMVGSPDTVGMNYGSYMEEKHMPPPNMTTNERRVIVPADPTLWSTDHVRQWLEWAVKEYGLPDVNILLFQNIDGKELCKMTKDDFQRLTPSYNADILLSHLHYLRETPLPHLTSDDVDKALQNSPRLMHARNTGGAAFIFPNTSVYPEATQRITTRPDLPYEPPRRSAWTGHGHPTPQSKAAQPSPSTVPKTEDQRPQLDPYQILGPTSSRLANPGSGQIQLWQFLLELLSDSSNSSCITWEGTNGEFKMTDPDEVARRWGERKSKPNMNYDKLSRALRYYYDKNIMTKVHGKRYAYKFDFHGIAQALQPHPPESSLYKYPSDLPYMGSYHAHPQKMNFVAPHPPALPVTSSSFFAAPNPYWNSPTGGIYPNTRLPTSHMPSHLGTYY
Procedure, shortened: as §1

[5] = target: ELF1 (Homo sapiens, UniProt P32519 1-619); details: protein: recombinant; tags: N-terminal GST; dsDNA, one strand shown
ELF1, sequence (P32519 whole entry): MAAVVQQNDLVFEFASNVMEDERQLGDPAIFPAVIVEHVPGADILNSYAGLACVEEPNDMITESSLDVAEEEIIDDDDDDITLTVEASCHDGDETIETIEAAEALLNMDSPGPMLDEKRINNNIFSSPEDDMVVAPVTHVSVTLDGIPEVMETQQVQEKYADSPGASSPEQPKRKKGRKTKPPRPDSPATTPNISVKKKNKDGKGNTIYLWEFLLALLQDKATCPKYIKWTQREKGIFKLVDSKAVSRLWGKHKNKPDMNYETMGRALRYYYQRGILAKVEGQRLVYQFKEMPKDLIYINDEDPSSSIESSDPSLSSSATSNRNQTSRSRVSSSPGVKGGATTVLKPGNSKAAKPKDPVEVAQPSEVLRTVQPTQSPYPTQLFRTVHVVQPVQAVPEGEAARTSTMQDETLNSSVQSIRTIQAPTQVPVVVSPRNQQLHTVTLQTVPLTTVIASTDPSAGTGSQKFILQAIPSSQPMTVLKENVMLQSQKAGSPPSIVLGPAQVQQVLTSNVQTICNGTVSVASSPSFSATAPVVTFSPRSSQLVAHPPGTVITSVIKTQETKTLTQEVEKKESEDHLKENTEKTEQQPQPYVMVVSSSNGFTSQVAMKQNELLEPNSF
Procedure, shortened: as §1

[6] = target: T5, EHF (Homo sapiens, UniProt Q9NZC4 1-300); details: protein: recombinant; tags: N-terminal GST; dsDNA, one strand shown
T5 sequence: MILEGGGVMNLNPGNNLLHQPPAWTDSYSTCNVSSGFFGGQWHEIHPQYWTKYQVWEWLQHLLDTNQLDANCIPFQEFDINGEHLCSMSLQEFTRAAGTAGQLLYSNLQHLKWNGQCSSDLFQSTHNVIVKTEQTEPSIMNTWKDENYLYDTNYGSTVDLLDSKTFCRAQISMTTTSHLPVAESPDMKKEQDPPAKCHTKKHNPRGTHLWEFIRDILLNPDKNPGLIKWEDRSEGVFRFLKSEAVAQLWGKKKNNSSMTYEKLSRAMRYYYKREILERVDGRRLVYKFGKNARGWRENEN
Procedure, shortened: as §1

[7] = target: SPI1 (Homo sapiens, UniProt P17947 1-270); details: protein: recombinant; tags: N-terminal GST; dsDNA, one strand shown
Procedure, shortened: as §1

[8] = target: SPIB (Homo sapiens, UniProt Q01892 1-262); details: protein: recombinant; tags: N-terminal GST; dsDNA, one strand shown
SPIB, sequence (Q01892 whole entry): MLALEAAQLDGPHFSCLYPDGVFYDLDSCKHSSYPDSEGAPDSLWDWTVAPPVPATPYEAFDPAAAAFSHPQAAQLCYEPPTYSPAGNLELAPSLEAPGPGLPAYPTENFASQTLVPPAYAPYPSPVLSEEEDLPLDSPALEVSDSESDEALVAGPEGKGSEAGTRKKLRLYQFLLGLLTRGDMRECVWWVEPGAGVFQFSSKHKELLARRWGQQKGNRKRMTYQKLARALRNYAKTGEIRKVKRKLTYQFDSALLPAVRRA
Procedure, shortened: as §1

[9] = target: T6, ELK3 (Homo sapiens, UniProt P41970 1-407); details: protein: recombinant; tags: N-terminal GST; dsDNA, one strand shown
T6 sequence: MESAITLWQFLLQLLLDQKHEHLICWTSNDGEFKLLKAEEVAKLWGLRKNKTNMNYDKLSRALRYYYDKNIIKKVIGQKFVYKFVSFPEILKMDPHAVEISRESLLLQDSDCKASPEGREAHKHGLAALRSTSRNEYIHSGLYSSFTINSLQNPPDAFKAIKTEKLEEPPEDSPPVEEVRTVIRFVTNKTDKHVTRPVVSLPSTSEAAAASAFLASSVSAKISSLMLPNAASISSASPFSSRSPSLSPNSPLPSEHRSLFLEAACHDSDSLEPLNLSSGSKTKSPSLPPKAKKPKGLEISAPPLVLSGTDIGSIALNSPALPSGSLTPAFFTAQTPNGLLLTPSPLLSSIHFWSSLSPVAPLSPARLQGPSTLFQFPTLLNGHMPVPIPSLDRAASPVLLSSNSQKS
Procedure, shortened: as §1

[10] = target: T7, FEV (Homo sapiens, UniProt Q99581 1-238); details: protein: recombinant; tags: N-terminal GST; dsDNA, one strand shown
T7 sequence: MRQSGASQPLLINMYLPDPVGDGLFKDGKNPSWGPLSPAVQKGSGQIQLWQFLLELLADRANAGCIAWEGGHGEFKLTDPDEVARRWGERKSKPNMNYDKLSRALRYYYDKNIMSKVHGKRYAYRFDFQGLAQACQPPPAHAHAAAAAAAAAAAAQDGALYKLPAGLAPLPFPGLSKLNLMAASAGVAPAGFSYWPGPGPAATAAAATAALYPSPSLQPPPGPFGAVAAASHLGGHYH
Procedure, shortened: as §1

[11] = target: ETV5 (Homo sapiens, UniProt P41161 1-510); details: protein: recombinant; tags: N-terminal GST; dsDNA, one strand shown
ETV5, sequence (P41161 whole entry): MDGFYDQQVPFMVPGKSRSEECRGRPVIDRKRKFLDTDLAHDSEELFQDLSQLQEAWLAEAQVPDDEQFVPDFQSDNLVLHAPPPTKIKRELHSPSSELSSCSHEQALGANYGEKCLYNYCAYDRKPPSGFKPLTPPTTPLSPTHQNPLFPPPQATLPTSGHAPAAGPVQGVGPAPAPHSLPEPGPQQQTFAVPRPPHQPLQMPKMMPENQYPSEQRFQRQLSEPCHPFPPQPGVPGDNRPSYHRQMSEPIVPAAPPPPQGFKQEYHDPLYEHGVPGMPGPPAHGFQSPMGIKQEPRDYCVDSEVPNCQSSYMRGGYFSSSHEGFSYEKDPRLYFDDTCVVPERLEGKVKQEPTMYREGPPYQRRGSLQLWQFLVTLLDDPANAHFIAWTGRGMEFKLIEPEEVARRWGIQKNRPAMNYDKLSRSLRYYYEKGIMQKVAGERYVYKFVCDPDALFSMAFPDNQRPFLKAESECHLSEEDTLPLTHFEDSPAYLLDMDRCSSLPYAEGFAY
Procedure, shortened: as §1

[12] = target: HSF1 (Homo sapiens, UniProt Q00613 1-529); details: protein: recombinant; tags: N-terminal GST; chain copies: 3; dsDNA, one strand shown
HSF1, sequence (Q00613 whole entry): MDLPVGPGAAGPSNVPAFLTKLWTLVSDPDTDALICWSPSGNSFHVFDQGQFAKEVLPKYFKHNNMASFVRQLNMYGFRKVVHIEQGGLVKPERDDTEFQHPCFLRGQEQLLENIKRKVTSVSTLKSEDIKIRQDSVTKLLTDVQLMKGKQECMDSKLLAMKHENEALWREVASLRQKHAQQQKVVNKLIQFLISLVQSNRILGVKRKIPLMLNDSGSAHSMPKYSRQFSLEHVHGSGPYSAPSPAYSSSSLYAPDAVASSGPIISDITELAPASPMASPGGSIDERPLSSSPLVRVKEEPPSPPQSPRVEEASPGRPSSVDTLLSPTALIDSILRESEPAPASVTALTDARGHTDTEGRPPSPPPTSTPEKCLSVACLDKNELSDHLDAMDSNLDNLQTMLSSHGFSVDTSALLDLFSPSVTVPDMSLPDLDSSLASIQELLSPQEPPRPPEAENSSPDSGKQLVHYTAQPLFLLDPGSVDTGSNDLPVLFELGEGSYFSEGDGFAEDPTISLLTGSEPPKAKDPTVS
Procedure, shortened: as §1

[13] = target: T8, SPIC (Homo sapiens, UniProt Q8N5J4 1-248); details: protein: recombinant; tags: N-terminal GST; dsDNA, one strand shown
T8 sequence: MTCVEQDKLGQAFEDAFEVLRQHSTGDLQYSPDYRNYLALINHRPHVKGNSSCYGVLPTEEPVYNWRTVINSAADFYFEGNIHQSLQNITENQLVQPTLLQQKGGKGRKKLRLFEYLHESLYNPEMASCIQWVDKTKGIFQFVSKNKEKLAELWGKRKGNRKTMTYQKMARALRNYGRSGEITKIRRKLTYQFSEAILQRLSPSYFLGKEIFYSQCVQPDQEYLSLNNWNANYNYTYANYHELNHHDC
Procedure, shortened: as §1

[14] = target: ELF4 (Homo sapiens, UniProt Q99607 1-663); details: protein: recombinant; tags: N-terminal GST; dsDNA, one strand shown
ELF4, sequence (Q99607 whole entry): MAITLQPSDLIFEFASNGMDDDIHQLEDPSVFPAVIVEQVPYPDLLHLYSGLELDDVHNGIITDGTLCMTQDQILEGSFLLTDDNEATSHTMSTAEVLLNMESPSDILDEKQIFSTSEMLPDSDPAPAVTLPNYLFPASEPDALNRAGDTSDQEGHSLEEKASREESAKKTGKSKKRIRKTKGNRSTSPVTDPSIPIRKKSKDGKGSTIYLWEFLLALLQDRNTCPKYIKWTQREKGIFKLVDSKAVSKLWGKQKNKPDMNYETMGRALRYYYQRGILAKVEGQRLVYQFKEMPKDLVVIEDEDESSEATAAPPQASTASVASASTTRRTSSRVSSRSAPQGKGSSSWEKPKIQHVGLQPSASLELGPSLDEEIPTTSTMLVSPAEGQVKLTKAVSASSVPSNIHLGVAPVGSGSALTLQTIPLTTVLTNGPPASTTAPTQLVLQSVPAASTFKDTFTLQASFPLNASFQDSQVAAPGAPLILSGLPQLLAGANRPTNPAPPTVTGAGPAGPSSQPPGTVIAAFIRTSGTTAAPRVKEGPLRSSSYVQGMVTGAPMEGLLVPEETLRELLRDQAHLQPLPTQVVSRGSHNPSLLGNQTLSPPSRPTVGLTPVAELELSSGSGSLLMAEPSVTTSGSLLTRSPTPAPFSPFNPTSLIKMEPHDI
Procedure, shortened: as §1

[15] = target: T9, ELK4 (Homo sapiens, UniProt P28324-2 1-405); details: protein: recombinant; tags: N-terminal GST; dsDNA, one strand shown
T9 sequence: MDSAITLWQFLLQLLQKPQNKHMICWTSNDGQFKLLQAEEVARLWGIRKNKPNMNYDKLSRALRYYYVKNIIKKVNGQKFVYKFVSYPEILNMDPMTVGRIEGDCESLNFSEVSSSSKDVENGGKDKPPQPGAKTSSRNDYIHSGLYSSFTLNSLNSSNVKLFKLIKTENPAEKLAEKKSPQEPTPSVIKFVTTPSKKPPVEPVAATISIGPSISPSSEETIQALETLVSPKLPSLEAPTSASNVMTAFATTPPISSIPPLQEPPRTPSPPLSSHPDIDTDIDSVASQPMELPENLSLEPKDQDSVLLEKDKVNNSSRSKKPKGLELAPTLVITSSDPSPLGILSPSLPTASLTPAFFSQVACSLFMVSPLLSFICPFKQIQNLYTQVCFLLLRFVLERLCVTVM
Procedure, shortened: as §1

[16] = target: T10, ETV2 (Homo sapiens, UniProt O00321 1-342); details: protein: recombinant; tags: N-terminal GST; dsDNA, one strand shown
T10 sequence: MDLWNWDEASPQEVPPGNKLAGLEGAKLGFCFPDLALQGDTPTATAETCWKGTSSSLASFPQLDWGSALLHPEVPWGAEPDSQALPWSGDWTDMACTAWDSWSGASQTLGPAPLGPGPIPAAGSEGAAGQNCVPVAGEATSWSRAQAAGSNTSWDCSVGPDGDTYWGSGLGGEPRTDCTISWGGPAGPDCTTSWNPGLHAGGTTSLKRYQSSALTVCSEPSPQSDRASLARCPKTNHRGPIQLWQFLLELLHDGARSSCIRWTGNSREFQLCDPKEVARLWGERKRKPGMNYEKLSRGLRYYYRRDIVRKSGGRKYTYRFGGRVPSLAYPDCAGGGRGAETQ
Procedure, shortened: as §1

[17] = target: T11, ELF3 (Homo sapiens, UniProt P78545 1-371); details: protein: recombinant; tags: N-terminal GST; dsDNA, one strand shown
T11 sequence: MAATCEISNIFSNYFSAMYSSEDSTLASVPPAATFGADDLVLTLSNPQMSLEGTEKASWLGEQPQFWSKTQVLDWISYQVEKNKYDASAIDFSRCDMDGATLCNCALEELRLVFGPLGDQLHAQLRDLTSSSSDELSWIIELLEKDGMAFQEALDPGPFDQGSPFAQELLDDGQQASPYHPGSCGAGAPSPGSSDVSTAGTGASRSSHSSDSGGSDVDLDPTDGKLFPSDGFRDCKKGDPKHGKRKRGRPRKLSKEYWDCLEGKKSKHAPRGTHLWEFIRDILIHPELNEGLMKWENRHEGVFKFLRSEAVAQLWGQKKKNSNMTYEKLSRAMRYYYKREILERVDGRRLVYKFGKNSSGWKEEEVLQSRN
Procedure, shortened: as §1

[18] = target: CRX (Homo sapiens, UniProt O43186 1-299); details: protein: recombinant; tags: N-terminal GST; dsDNA, one strand shown
CRX, sequence (O43186 whole entry): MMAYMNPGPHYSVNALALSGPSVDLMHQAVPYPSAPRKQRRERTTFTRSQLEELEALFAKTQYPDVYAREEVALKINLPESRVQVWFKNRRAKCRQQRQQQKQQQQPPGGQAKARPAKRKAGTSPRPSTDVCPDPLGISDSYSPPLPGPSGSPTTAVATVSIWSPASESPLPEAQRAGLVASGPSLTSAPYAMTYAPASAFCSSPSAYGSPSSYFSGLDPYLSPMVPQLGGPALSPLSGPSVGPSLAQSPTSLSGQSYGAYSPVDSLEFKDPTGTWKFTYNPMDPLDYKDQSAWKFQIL
Procedure, shortened: as §1

[19] = target: ETV1 (Homo sapiens, UniProt P50549 1-477); details: protein: recombinant; tags: N-terminal GST; dsDNA, one strand shown
ETV1, sequence (P50549 whole entry): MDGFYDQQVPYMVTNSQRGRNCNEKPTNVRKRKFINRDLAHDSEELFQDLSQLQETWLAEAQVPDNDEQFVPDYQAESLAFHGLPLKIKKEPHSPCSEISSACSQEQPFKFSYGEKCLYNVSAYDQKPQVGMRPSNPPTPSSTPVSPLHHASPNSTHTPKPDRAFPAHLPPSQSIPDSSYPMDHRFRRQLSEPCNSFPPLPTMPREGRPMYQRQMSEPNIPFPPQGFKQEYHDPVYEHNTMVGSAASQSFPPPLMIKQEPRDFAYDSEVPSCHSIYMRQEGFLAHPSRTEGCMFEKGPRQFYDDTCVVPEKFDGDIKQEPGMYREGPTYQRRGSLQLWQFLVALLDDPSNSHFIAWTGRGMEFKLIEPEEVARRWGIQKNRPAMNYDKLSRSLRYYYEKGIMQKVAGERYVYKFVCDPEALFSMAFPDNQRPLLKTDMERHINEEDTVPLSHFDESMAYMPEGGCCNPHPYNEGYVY
Procedure, shortened: as §1

TCTTAG was tested, and the binding signal [1] was 1.22 fold enrichment (6-mer frequency, TF over GST control), the binding signal [2] was 1.21 fold enrichment (6-mer frequency, TF over GST control) and the binding signal [3] was 1.22 fold enrichment (6-mer frequency, TF over GST control). For the same sequence, the binding signal [4] was 1.15 fold enrichment (6-mer frequency, TF over GST control), the binding signal [5] was 1.25 fold enrichment (6-mer frequency, TF over GST control) and the binding signal [6] was 1.21 fold enrichment (6-mer frequency, TF over GST control). The binding signal [7] was 1.13 fold enrichment (6-mer frequency, TF over GST control), the binding signal [8] was 1.09 fold enrichment (6-mer frequency, TF over GST control) and the binding signal [9] was 1.11 fold enrichment (6-mer frequency, TF over GST control). The binding signal [10] was 1.16 fold enrichment (6-mer frequency, TF over GST control), the binding signal [11] was 1.21 fold enrichment (6-mer frequency, TF over GST control) and the binding signal [12] was 1.5 fold enrichment (6-mer frequency, TF over GST control). For the same sequence, the binding signal [13] was 1.36 fold enrichment (6-mer frequency, TF over GST control), the binding signal [14] was 1.3 fold enrichment (6-mer frequency, TF over GST control) and the binding signal [15] was 1.21 fold enrichment (6-mer frequency, TF over GST control). For the same sequence, the binding signal [16] was 1.26 fold enrichment (6-mer frequency, TF over GST control), the binding signal [17] was 1.29 fold enrichment (6-mer frequency, TF over GST control) and the binding signal [18] was 1.86 fold enrichment (6-mer frequency, TF over GST control). The binding signal [19] was 1.25 fold enrichment (6-mer frequency, TF over GST control).
